The text below walks through data of PubChem BioAssay (NCI).

Compounds without any hit were thinned out: in the full panel of roughly 83,000, 20% have a hit.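 Percent growth is the endpoint: 0 to 100 indicates growth inhibition (40 means 60% inhibition), 0 means no net growth, and negative values indicate cell death.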 A number with no mark means an inactive call. The source made the active and inactive calls. How the source made its calls: active means growth percent below 10; inactive means the rest.

The test concerns HL-60(TB) leukemia. In words: NCI-60 one-dose screen, 48 h (100 = growth as untreated, 0 = no growth, -100 = all killed). The note with it: 10 µM unless noted.
As for `Cn1c(=O)c2c(nc(Br)n2CC(=O)Nc2ccc(F)cc2)n(C)c1=O`, the growth was 95.3%. With `CCN(CC)c1ccc(/C=N/NC(=O)c2ccc(Nc3ccnc(C(F)(F)F)c3)cc2)c(O)c1` the figure was 53.2%. With `Cc1ccc(S(=O)(=O)N/N=C2\CC3CCC2C3)cc1` (stereo not given) the figure was 98.5%; with `N#CC1c2ccccc2C=CN1C(=O)N(c1ccccc1)c1ccccc1` (stereo not given), -8.07% (active).

Consider `CC(=O)Oc1csc(N(C(C)=O)c2cccc(C(F)(F)F)c2)n1`, for which the growth was 107%.

Regarding `CCN(CCC#N)c1ccccc1`, the growth was 98.1%. The figure for `CCN(CC)c1ccc(CNc2cc(C)nc3ccc(OC)cc23)cc1` is -56.3% (active); for `COc1ccc(-n2c(/C=C/c3ccc(O)c(OC)c3)cc(/C=C/c3ccc(O)c(OC)c3)nc2=O)cc1` it is 33.7%. On to `O=C([O][Sn]([O]C(=O)c1ccccn1)([c]1ccccc1)[c]1ccccc1)c1ccccn1`, for which the growth was 68.5%. Turning to `Nc1cccc(-c2nc3sccn3c2-c2ccnc(NCCCNS(=O)(=O)c3ccc(C(F)(F)F)cc3)n2)c1`, the growth is -18.5% (active). In the case of `COc1ccc(/C(C)=N/NC(=O)CSc2nc3ccccc3c(=O)n2Cc2ccc(S(N)(=O)=O)cc2)c(OC)c1`, the growth was 102%.

As to `O=C(Nc1nccs1)c1noc2ccccc12`, the growth is 95%. With `CC(=O)Nc1cccc(-c2ccc3c(c2)NC(=O)/C3=C\c2ccc[nH]2)c1` the figure was 20.2%. Take `CN1CCN(c2cc(Nc3cc(C4CC4)[nH]n3)nc(Nc3ccc(CC(=O)NCc4cccc(F)c4)cc3)n2)CC1`: the growth is 19.9%. Regarding `CC[C@H]1OC(=O)[C@H](C)[C@@H](O[C@H]2C[C@@](C)(OC)[C@@H](O)[C@H](C)O2)[C@H](C)[C@@H](O[C@@H]2O[C@H](C)C[C@H](N(C)C)[C@H]2O)[C@](C)(O)C[C@H](C)CN(C)[C@H](C)[C@@H](O)[C@]1(C)O`, the growth was 89.9%. Take `O=C1c2ccccc2C(=O)N1c1ccccc1`: the growth was 111%. Regarding `Cc1ccc2oc(=O)cc(/C(=C3/C=CC=N3)c3ccc[nH]3)c2c1`, the growth is -13.6% (active).

Consider `Cc1nnc(/N=C2\NC(=O)/C(=C/C=C/c3ccccc3)S2)s1`, for which the growth is 75.3%. In the case of `CC(=O)c1c(O)c(C)c(O)c2c1OC1=CC(=O)C(C(C)=O)C(=O)C12C` (stereo not given), the growth is 45.4%.

Turning to `CCOc1ccc(/C=C/C(=O)c2cccc(OCCCOc3cccc(C(=O)/C=C/c4ccc(OCC)cc4)c3)c2)cc1`, the growth is 56%. `O=C1c2cc3c(cc2-c2c1c1ccc(F)cc1c(=O)n2C[C@H](O)[C@H](O)[C@H](O)CO)OCO3`: the growth was -14.8% (active). The figure for `O=[N+]([O-])c1cccc(N=NNc2cccc([N+](=O)[O-])c2)c1` is 79.9%; for `O=C1Nc2ccc(Br)cc2C1=N/C=c1\[nH]c(=O)/c(=C/c2ccc(Cl)cc2)s1` it is 100%; for `CCN(CC)Cc1cc(Nc2ccnc3ccc(OC)cc23)ccc1O` it is 32.5%. Take `CCCOc1nc(SCCC)nc2c1cnn2-c1ccccc1`: the growth is 136%. Consider `CCOC(=O)C1=C(C)N2C(=NC3=C(CCCC/C3=C\c3cc(OC)c(OC)c(OC)c3)C2c2cc(OC)c(OC)c(OC)c2)S1` (stereo not given), for which the growth was 49.9%. For the molecule `Cc1ccc(-c2csc3nc(C)c(CCCl)c(=O)n23)cc1`, the growth was 107%. In the case of `C#C[C@]1(O)CC[C@H]2[C@@H]3CC=C4c5nc(Nc6ncccn6)sc5CC[C@]4(C)[C@H]3CC[C@@]21C`, the growth was 60.4%. Consider `O=[N+]([O-])c1ccc(N/N=C\c2cc(Cl)ccc2O)nc1`, for which the growth was -2.47% (active).

Consider `CC(=O)CCC(=O)OCc1cc(=O)c(O)co1`, for which the growth is 95%. The figure for `CS(=O)(=O)c1nsc(N)n1` is 105%; for `CC(=O)c1c(C)nc2ccccc2c1/C=C/c1cccc(C)c1` it is 28.2%.

For the molecule `S=c1c2ncccc2c(-c2ccccn2)nn1Cc1ccccn1`, the growth was 71.6%.

On to `CC(c1ccc(-n2cccn2)cc1)c1cnc(N2CCc3ccc(C(N)=O)cc3C2)s1` (stereo not given), for which the growth is 48.9%. Take `COc1ccc(N2CCN(C(=O)c3sc4nc(C)c(Br)c(C)c4c3N)CC2)cc1`: the growth is 95.7%. For `COc1cccc(NC(=O)c2sc3nc(C)c(C(=O)c4ccccc4)cc3c2N)c1`, the growth is 93.5%.

For the molecule `N#CCCCCCn1c2ccccc2c2c3c(c4c5ccccc5n(CCCCCC#N)c4c21)C(=O)N(O)C3=O`, the growth was 64.3%. Turning to `Cc1cc(NC(=O)COC(=O)c2sc3cc(F)ccc3c2Cl)no1`, the growth is 107%. Turning to `Cc1nc(C)c(C(=O)O)cc1C(=O)O`, the growth was 106%. Regarding `CC(C)Cn1cnc2c(NCn3nc(-c4cc(Cl)cc(Cl)c4Cl)n(/N=C/c4ccc(Cl)cc4)c3=S)nc3ccccc3c21`, the growth is 93.3%.
